The assay deals with Ubiquitin carboxyl-terminal hydrolase 1 (Homo sapiens) (UniProt O94782). Kind of assay: Inhibitors of USP1/UAF1: Hit Validation in Primary Assay. The settings on record: Ub-Rhodamine cleavage, fluorescence kinetic read. From the text: Deubiquitinating enzymes (DUBs) are a class of enzymes that can cleave isopeptide bond formed between the C-terminal carboxylate of ubiquitin and a lysine side-chain amino group on the target protein. Among them, ubiquitin specific proteases (USPs) constitute the largest DUB family. Human USPs are emerging as promising targets for pharmacological intervention because of their connection to a number of human diseases, including prostate, colon and breast cancer (1, 2), pediatric acute lymphoblastic leukemia (3), and familial cylindromatosis (4). The advantage of inhibiting USPs lies in the potential specificity of therapeutic intervention that can lead to better efficacy and reduce nonspecific side effects. […] This miniaturized assay has a fluorescent read-out and is used to screen the NIH Molecular Libraries Small Molecule Repository (MLSMR) in order to identify a small molecule that inhibits USP1. […]
Chain of Ubiquitin carboxyl-terminal hydrolase 1 (Homo sapiens) (O94782 whole entry, looked up): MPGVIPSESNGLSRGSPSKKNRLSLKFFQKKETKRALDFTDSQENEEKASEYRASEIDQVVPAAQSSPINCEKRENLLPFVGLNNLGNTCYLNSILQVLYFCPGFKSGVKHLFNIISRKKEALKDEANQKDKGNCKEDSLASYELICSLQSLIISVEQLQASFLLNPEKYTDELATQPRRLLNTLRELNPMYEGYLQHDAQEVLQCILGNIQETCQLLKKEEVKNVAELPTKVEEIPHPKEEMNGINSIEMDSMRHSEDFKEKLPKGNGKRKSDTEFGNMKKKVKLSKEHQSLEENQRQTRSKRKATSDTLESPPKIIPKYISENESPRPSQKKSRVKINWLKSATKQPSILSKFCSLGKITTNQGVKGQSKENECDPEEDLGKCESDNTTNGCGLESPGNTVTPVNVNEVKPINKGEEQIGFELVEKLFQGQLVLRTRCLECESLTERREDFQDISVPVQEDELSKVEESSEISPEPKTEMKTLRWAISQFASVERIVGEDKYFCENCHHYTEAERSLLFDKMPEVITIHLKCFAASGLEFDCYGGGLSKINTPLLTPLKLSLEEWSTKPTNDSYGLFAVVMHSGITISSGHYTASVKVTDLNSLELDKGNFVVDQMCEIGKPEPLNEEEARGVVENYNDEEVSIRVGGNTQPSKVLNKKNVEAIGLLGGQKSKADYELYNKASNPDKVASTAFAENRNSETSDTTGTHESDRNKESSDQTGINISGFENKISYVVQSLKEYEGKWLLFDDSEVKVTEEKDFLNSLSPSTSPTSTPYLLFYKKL
3 microliters of reagents (buffer in columns 3 and 4 as negative control and 1nM USP1/UAF1 complex in columns 1, 2, and 5-48) are dispensed into Greiner black solid bottom 1536-well assay plates. […] The plates are immediately centrifuged at 1000 rpm for 15 seconds, and subsequently transferred to a ViewLux high-throughput CCD imager (PerkinElmer) wherein kinetic measurements of fluorescence are acquired using 480 nm excitation/540 nm emission filter set (6 reads every 60 seconds, see Table 1). […]

Several values for one entry are separate records, joined by “and”; a condition that tells them apart may be missing. Identical values can stand only once. The list shows a part of the results. Results filed as inconclusive are left out. Activity calls are given as the source filed them. Calls follow the shape of the dose curve; as a rule, active = well fitted inhibition curve with a large enough effect; inconclusive = small, poorly fitted or top-dose-only effect; inactive = flat fitted curve, though single readings scatter.

For the compound `CC(C)c1ccc2c(c1)c(SC(C)(C)C)c(CC(C)(C)C(=O)O)n2Cc1ccc(Cl)cc1`, the Potency is 66.3 µM (active) and 41.8 µM (active).

Values taken from PubChem BioAssay AID540327 (National Center for Advancing Translational Sciences (NCATS), 2011).
